Laboratory results: PubChem BioAssay (NCI)
About 83,000 compounds went through this panel and 20% of them were active in at least one assay; those are over-represented in the sample as a whole.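 Single-concentration screen, 48 h exposure, 96-well plates. Endpoint: percent growth. Below 10 = active.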 Values without a mark were called inactive. Active and inactive are the calls of the source.

What was measured:
Assay in all cases: NCI-60 one-dose screen, 48 h (100 = growth as untreated, 0 = no growth, -100 = all killed)
Settings in all cases: 10 µM unless noted
NCI-H23 lung = system: NCI-H23 lung
NCI-H226 lung = system: NCI-H226 lung
NCI-H322M lung = system: NCI-H322M lung
HOP-62 NSCLC = system: HOP-62 NSCLC
NCI-H460 lung = system: NCI-H460 lung
NCI-H522 lung = system: NCI-H522 lung
A549/ATCC NSCLC = system: A549/ATCC NSCLC
786-0 renal = system: 786-0 renal
COLO 205 colon = system: COLO 205 colon
DU-145 prostate = system: DU-145 prostate
K-562 leukemia = system: K-562 leukemia
MALME-3M melanoma = system: MALME-3M melanoma
MDA-MB-231 breast = system: MDA-MB-231 breast
RXF 393 renal = system: RXF 393 renal
SF-268 CNS = system: SF-268 CNS
SF-295 CNS = system: SF-295 CNS
SF-539 CNS = system: SF-539 CNS
UACC-257 melanoma = system: UACC-257 melanoma
M14 melanoma = system: M14 melanoma

SMILES: Cc1ccc(NC(=O)c2cc(NCc3cc(O)ccc3O)ccc2O)cc1
- growth (NCI-H23 lung): 92.9%
- growth (NCI-H226 lung): 95.4%
- growth (NCI-H322M lung): 101%
- growth (HOP-62 NSCLC): 97.9%
- growth (NCI-H460 lung): 102%
- growth (NCI-H522 lung): -27.5% (active)
- growth (A549/ATCC NSCLC): 80.5%
- growth (786-0 renal): 101%
- growth (COLO 205 colon): 105%
- growth (DU-145 prostate): 106%
- growth (K-562 leukemia): 70.9%
- growth (MALME-3M melanoma): 97.9%
- growth (MDA-MB-231 breast): 78.5%
- growth (RXF 393 renal): 87.5%
- growth (SF-268 CNS): 83.5%
- growth (SF-295 CNS): 116%
- growth (SF-539 CNS): 84.3%
- growth (UACC-257 melanoma): 78.9%
- growth (M14 melanoma): 107%

SMILES: COc1ccc2c(c1)sc1nc(-c3ccccc3)c(-c3cccc4ccccc34)n12
- growth (NCI-H23 lung): 39.3%
- growth (NCI-H226 lung): 68.2%
- growth (NCI-H322M lung): 57.9%
- growth (HOP-62 NSCLC): 64.4%
- growth (NCI-H460 lung): 8.82% (active)
- growth (NCI-H522 lung): -11% (active)
- growth (A549/ATCC NSCLC): 24.2%
- growth (786-0 renal): 51.7%
- growth (COLO 205 colon): 6.28% (active)
- growth (DU-145 prostate): 18.9%
- growth (K-562 leukemia): 15%
- growth (MALME-3M melanoma): 51.5%
- growth (MDA-MB-231 breast): 39.7%
- growth (RXF 393 renal): 7.5% (active)
- growth (SF-268 CNS): 50.8%
- growth (SF-295 CNS): -38.7% (active)
- growth (SF-539 CNS): 0.248% (active)
- growth (UACC-257 melanoma): 68.4%
- growth (M14 melanoma): 21%

SMILES: O=C(c1ccccc1)C1OC1C(=O)c1ccccc1 (centres undefined)
- growth (NCI-H23 lung): 3.63% (active)
- growth (NCI-H226 lung): 61.1%
- growth (NCI-H322M lung): 75.4%
- growth (HOP-62 NSCLC): 21%
- growth (NCI-H460 lung): 64.1%
- growth (NCI-H522 lung): 8.93% (active)
- growth (A549/ATCC NSCLC): 70.4%
- growth (786-0 renal): 15.1%
- growth (COLO 205 colon): 27.6%
- growth (DU-145 prostate): 1.5% (active)
- growth (K-562 leukemia): 9.28% (active)
- growth (MALME-3M melanoma): 30.5%
- growth (MDA-MB-231 breast): 25.9%
- growth (RXF 393 renal): 2.72% (active)
- growth (SF-268 CNS): 39.5%
- growth (SF-295 CNS): 72.8%
- growth (SF-539 CNS): 24.5%
- growth (UACC-257 melanoma): 40.2%
- growth (M14 melanoma): 17.3%

SMILES: CCCCCCCCCCCC1=NC(C)(C)CN1CC(C)O (centres undefined)
- growth (NCI-H23 lung): 64.1%
- growth (NCI-H226 lung): 92.8%
- growth (NCI-H322M lung): 92.2%
- growth (HOP-62 NSCLC): 60.2%
- growth (NCI-H460 lung): 62.6%
- growth (NCI-H522 lung): 57%
- growth (A549/ATCC NSCLC): 85.4%
- growth (786-0 renal): 69.1%
- growth (COLO 205 colon): -97.5% (active)
- growth (DU-145 prostate): 80.1%
- growth (K-562 leukemia): -44.6% (active)
- growth (MALME-3M melanoma): 79%
- growth (MDA-MB-231 breast): 44%
- growth (RXF 393 renal): 28.9%
- growth (SF-268 CNS): 60.1%
- growth (SF-295 CNS): 93.3%
- growth (SF-539 CNS): 63.8%
- growth (UACC-257 melanoma): 59.5%
- growth (M14 melanoma): -2.07% (active)

SMILES: CCOc1cc(/C=N\NC(=O)C[N+](C)(C)C)ccc1O
- growth (NCI-H23 lung): 104%
- growth (NCI-H226 lung): 97.5%
- growth (NCI-H322M lung): 123%
- growth (HOP-62 NSCLC): 115%
- growth (NCI-H460 lung): 114%
- growth (NCI-H522 lung): 104%
- growth (A549/ATCC NSCLC): 105%
- growth (786-0 renal): 113%
- growth (COLO 205 colon): 119%
- growth (DU-145 prostate): 116%
- growth (K-562 leukemia): 73.4%
- growth (MALME-3M melanoma): 115%
- growth (MDA-MB-231 breast): 127%
- growth (RXF 393 renal): 120%
- growth (SF-268 CNS): 109%
- growth (SF-295 CNS): 111%
- growth (SF-539 CNS): 120%
- growth (UACC-257 melanoma): 112%
- growth (M14 melanoma): 118%

SMILES: O=c1c2cc(Br)cc(Br)c2nc(-c2ccc(Cl)cc2)n1/N=C\c1ccccc1F
- growth (NCI-H23 lung): 62.9%
- growth (NCI-H226 lung): 51.2%
- growth (NCI-H322M lung): 52.5%
- growth (HOP-62 NSCLC): 27.4%
- growth (NCI-H460 lung): 39.1%
- growth (NCI-H522 lung): 51.3%
- growth (A549/ATCC NSCLC): 57.1%
- growth (786-0 renal): -34% (active)
- growth (COLO 205 colon): 66.3%
- growth (DU-145 prostate): 96%
- growth (K-562 leukemia): 72.1%
- growth (MALME-3M melanoma): 90.4%
- growth (MDA-MB-231 breast): 55.1%
- growth (RXF 393 renal): 72.9%
- growth (SF-268 CNS): 73.3%
- growth (SF-295 CNS): 29.8%
- growth (SF-539 CNS): 81.9%
- growth (UACC-257 melanoma): 89.9%
- growth (M14 melanoma): 81.8%

SMILES: CCCCSc1ncnc2c1ncn2C1CCCCO1 (centres undefined)
- growth (NCI-H23 lung): 106%
- growth (NCI-H226 lung): 107%
- growth (NCI-H322M lung): 114%
- growth (HOP-62 NSCLC): 105%
- growth (NCI-H460 lung): 111%
- growth (NCI-H522 lung): 106%
- growth (A549/ATCC NSCLC): 105%
- growth (786-0 renal): 97.9%
- growth (COLO 205 colon): 108%
- growth (DU-145 prostate): 121%
- growth (K-562 leukemia): 97%
- growth (MALME-3M melanoma): 115%
- growth (MDA-MB-231 breast): 110%
- growth (RXF 393 renal): 120%
- growth (SF-268 CNS): 106%
- growth (SF-295 CNS): 111%
- growth (SF-539 CNS): 104%
- growth (UACC-257 melanoma): 108%
- growth (M14 melanoma): 103%

SMILES: COc1cc(C2CC(c3ccc(Cl)cc3)=NN2C(C)=O)ccc1Oc1ccnc2cc(Cl)ccc12 (centres undefined)
- growth (NCI-H23 lung): 64.1%
- growth (NCI-H226 lung): 19.5%
- growth (NCI-H322M lung): 53.3%
- growth (HOP-62 NSCLC): 23.1%
- growth (NCI-H460 lung): 30.8%
- growth (NCI-H522 lung): 40.9%
- growth (A549/ATCC NSCLC): 42.6%
- growth (786-0 renal): 33.6%
- growth (COLO 205 colon): 26.2%
- growth (DU-145 prostate): 36.6%
- growth (K-562 leukemia): 65.3%
- growth (MALME-3M melanoma): 53.9%
- growth (MDA-MB-231 breast): 36.1%
- growth (RXF 393 renal): 46.1%
- growth (SF-268 CNS): 57.5%
- growth (SF-295 CNS): 18.3%
- growth (SF-539 CNS): 40.2%
- growth (UACC-257 melanoma): 68.5%
- growth (M14 melanoma): 79.9%

SMILES: Cc1ccc([C@H]2c3[nH]c4ccccc4c3C[C@H]3C(=O)N(CCCCCCC(=O)NO)CC(=O)N23)cc1
- growth (NCI-H23 lung): 63.8%
- growth (NCI-H226 lung): 94.2%
- growth (NCI-H322M lung): 55.6%
- growth (HOP-62 NSCLC): 52.9%
- growth (NCI-H460 lung): 48.7%
- growth (NCI-H522 lung): 24.2%
- growth (A549/ATCC NSCLC): 85.6%
- growth (786-0 renal): 82.1%
- growth (COLO 205 colon): 47.3%
- growth (DU-145 prostate): 60.5%
- growth (K-562 leukemia): 20.2%
- growth (MALME-3M melanoma): 19.5%
- growth (MDA-MB-231 breast): 44.4%
- growth (RXF 393 renal): 51.5%
- growth (SF-268 CNS): 68.6%
- growth (SF-295 CNS): 67.4%
- growth (SF-539 CNS): 52.6%
- growth (UACC-257 melanoma): 50.5%
- growth (M14 melanoma): 43.6%

SMILES: O=C(Nc1cccc(N=Cc2c(O)ccc3ccccc23)c1)c1ccccc1
- growth (NCI-H23 lung): 95.8%
- growth (NCI-H226 lung): 94.1%
- growth (NCI-H322M lung): 95%
- growth (HOP-62 NSCLC): 86.9%
- growth (NCI-H460 lung): 111%
- growth (NCI-H522 lung): 76.8%
- growth (A549/ATCC NSCLC): 94.7%
- growth (786-0 renal): 93.4%
- growth (COLO 205 colon): 105%
- growth (DU-145 prostate): 98.2%
- growth (K-562 leukemia): 97.3%
- growth (MALME-3M melanoma): 102%
- growth (MDA-MB-231 breast): 94.1%
- growth (RXF 393 renal): 90.4%
- growth (SF-268 CNS): 89.1%
- growth (SF-295 CNS): 95.2%
- growth (SF-539 CNS): 90.5%
- growth (UACC-257 melanoma): 91.6%
- growth (M14 melanoma): 91.1%

SMILES: CC(C)CCSc1nc(-c2ccc(F)cc2)c(C#N)c(N2CCN(C)CC2)n1
- growth (NCI-H23 lung): 91.5%
- growth (NCI-H226 lung): 96.8%
- growth (NCI-H322M lung): 87.8%
- growth (HOP-62 NSCLC): 85.2%
- growth (NCI-H460 lung): 88.8%
- growth (NCI-H522 lung): 59%
- growth (A549/ATCC NSCLC): 65%
- growth (786-0 renal): 65.6%
- growth (COLO 205 colon): 84.6%
- growth (DU-145 prostate): 94.4%
- growth (K-562 leukemia): 62.7%
- growth (MALME-3M melanoma): 97.4%
- growth (MDA-MB-231 breast): 53.3%
- growth (RXF 393 renal): 78.8%
- growth (SF-268 CNS): 83%
- growth (SF-295 CNS): 101%
- growth (SF-539 CNS): 93.1%
- growth (UACC-257 melanoma): 64.1%
- growth (M14 melanoma): 94.7%
